Screening results: PubChem BioAssay, National Center for Advancing Translational Sciences (NCATS)
NS1 inh = qHTS Assay for Inhibitors of Influenza NS1 Protein Function; 270,000 tested, 0.4% active; AID 2326, 2010; Potency, µM (titrated, usually from 46.1 µM); further: actives are rising curves; nearly all actives have a fitted effect of over 50% in size
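A cell-based growth assay was used: compounds that relieve NS1-induced slow growth of budding yeast raise OD600. Assay medium was yeast nitrogen base with ammonium sulphate and -URA supplement, pH 6.0, with 2% galactose.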
SARS PLpro yeast = qHTS of Yeast-based Assay for SARS-CoV PLP; S. cerevisiae expressing SARS-CoV PLpro, growth rescue; Potency, µM (top dose mostly 32.9 µM), hits mostly activators; 330,000 tested, 0.19% active; further: nearly all actives have a fitted effect of over 55% in size
CHX counter = Cycloheximide Counterscreen for Small Molecule Inhibitors of Shiga Toxin; cell reporter, cycloheximide protein synthesis inhibition counterscreen; max response, %; AID 2314, 2010; 300,000 tested, 12% active; in the data active means max response mostly above about 13%, no sharp cut-off; inactive means mostly below about 14%; further: read at 38.3 µM for the half of the compounds with a filed dose
Shiga toxin inh = A qHTS for Small Molecule Inhibitors of Shiga Toxin | Vero cells, Shiga toxin protein synthesis inhibition reporter | inhibition, % at 38.7 µM | 290,000 tested, 9.2% active | AID 2315, 2010; in the data active means inhibition mostly above about 28%, no sharp cut-off; inactive means mostly below about 43%
Of the large screens only hits and unclear results are named; the others gave an inactive call. Rows were chosen to be rich in hits. Some 12% of all compounds tested hit in one or more screens of this group. Unless noted, the call rests on the fitted dose curve.

Cc1cc(C)c2c(CN3CCCCC3C)cc(=O)oc2c1 (stereo unspecified)	none
COc1ccccc1NC(=O)C(C)n1cnc2c(oc3nc4c(cc32)CCCC4)c1=O (stereo unspecified)	none
NC(=O)C1CCN(C(=O)C2CCC(=O)N(CC3CCCCC3)C2)CC1 (stereo unspecified)	none
CCn1c(SCC(=O)c2c(N)n(C)c(=O)n(C)c2=O)nnc1-c1ccccc1	none
COc1ccc(/C=C/c2ccccc2)cc1C1C2C=CCCC2(C)C(=O)N1Cc1ccccc1 (stereo unspecified)	CHX counter 49, Shiga toxin inh 115 (no result: NS1 inh, SARS PLpro yeast)
N#Cc1ccc(CSc2nc(N)cc(N)n2)cc1	NS1 inh inconclusive, CHX counter 7.9
Cc1ccc(OCC(=O)NCCO)cc1C	NS1 inh inconclusive
CCOC(=O)N1CCN(C(=O)CNC(=O)c2nn(-c3ccc(OC)cc3OC)c(=O)c3ccccc23)CC1	CHX counter 25, Shiga toxin inh 31
COc1ccc(CN2C(=O)c3cccnc3C2=O)cc1S(=O)(=O)NCc1ccco1	CHX counter 21, Shiga toxin inh 51
CS(=O)(=O)c1ccc(C(=O)OCC(=O)N(CCc2ccccc2)Cc2ccccc2)cc1	none (no result: NS1 inh, CHX counter, Shiga toxin inh)
COc1ccc(N=Nc2ccc(N)nc2N)cc1	CHX counter 70, Shiga toxin inh 107
CC(NC(=O)[C@H](Cc1c[nH]c2ccccc12)NC(=O)[C@@H]1Cc2ccccc2CN1)c1ccccc1 (stereo partly specified)	none
N/N=C(/Cc1nc2ccccc2[nH]1)c1ccc([N+](=O)[O-])cc1	CHX counter 44, Shiga toxin inh 141 (no result: NS1 inh)
Cn1ccs/c1=N\C(=O)Nc1cccc(C(F)(F)F)c1	CHX counter 28.2, Shiga toxin inh 69.4
CCOC(=O)c1csc(-c2sccc2Br)n1	CHX counter 51, Shiga toxin inh 54
Cc1nc(NS(=O)(=O)c2ccccc2)sc1C(=O)N/N=C/c1ccccc1	none
CSc1ccccc1NC(=O)c1cc(-c2ccc3c(c2)OCO3)on1	Shiga toxin inh 61
C1CCC(C23CC4CC(CC(C4)C2)C3)NC1 (stereo unspecified)	none
CC(C)Oc1ccc(/C(O)=C2/C(=O)C(=O)N(CCN3CCOCC3)C2c2ccccc2)cc1 (stereo unspecified)	CHX counter 25, Shiga toxin inh 112
CCc1c(C)sc(NC(=O)c2cc(C(C)C)on2)c1C#N	CHX counter 13.0, Shiga toxin inh 55.1 (no result: NS1 inh)
CN(C)S(=O)(=O)c1cccc(C(=O)NC2CCSc3ccccc32)c1 (stereo unspecified)	none
CC1CC(=O)N(CC(=O)NC2CCCCC2)c2ccccc2S1 (stereo unspecified)	none
Oc1ccc(-c2nc(-c3ccc(O)c(O)c3)cs2)cc1	Shiga toxin inh 94
N#C/C(=C\c1cccnc1)c1ccccn1	CHX counter 11
O=C(CCC(=O)N1CCN(c2cccc(Cl)c2)CC1)c1cccs1	none (no result: NS1 inh, CHX counter, Shiga toxin inh)
O=C(NCc1ccccc1F)c1ccc2c(c1)OCO2	none
O=C(Nc1nnc(-c2cccs2)s1)c1cccc(F)c1	CHX counter 19, Shiga toxin inh 59
COc1ccc(NC(=O)c2cc(-c3cccs3)on2)cc1OC	CHX counter 24.2
CCS(=O)(=O)Nc1cccc(-c2nc3cccnc3s2)c1	CHX counter 33, Shiga toxin inh 131
CCc1cc(C(=O)N2CCN(S(=O)(=O)c3cc(C)ccc3C)CC2)sc1C	none (no result: NS1 inh, CHX counter, Shiga toxin inh)
Cc1cc(O)c(C)c2sc(N)nc12	none (no result: NS1 inh, SARS PLpro yeast)
COc1cccc(NC(=O)CSc2nc(C)cs2)c1	none
COC(=O)C1(Cc2cc(-c3cccnc3)no2)CCN(C(=O)OC(C)(C)C)CC1	CHX counter 10.0
COc1ccc(-n2nnnc2SCC(=O)NC(=O)Nc2ccc3c(c2)OCCO3)cc1	CHX counter 21, Shiga toxin inh 92
O=C(O)COc1ccc(/C=N/NC(=O)COc2nsnc2N2CCOCC2)cc1	none
O=C(Nc1ccccc1C(F)(F)F)c1cc(-c2ccccc2O)on1	CHX counter 37, Shiga toxin inh 83
Oc1ccc(Br)cc1/C=N/N1CCCCC1	CHX counter 52, Shiga toxin inh 82
COc1ccc(CCNC(=O)c2c(C)nn(-c3ccccc3)c2Cl)cc1OC	none
Cc1cc2c(s1)c1cnn(Cc3cccc(F)c3)c(=O)c1n2C	none (no result: NS1 inh, SARS PLpro yeast)
O=C(Nc1ccccc1)N1CC=C(c2ccccc2)CC1	CHX counter 36.0, Shiga toxin inh 79.5
O=C(O)C1CCCCC1C(=O)N1CC=C(c2ccccc2)CC1 (stereo unspecified)	CHX counter 27.4, Shiga toxin inh 53.4
O=C(CSCCO)Nc1ccccc1	none (no result: SARS PLpro yeast)
Cc1cccc(Nc2nc(-c3ccc(F)cc3)cs2)n1	CHX counter 46, Shiga toxin inh 105
O=C(CCc1nc2ccccc2[nH]1)Nc1ccc2c(c1)OCO2	CHX counter 19, Shiga toxin inh 107
COc1ccccc1OC(C)C(=O)N(Cc1ccco1)C1CCS(=O)(=O)C1 (stereo unspecified)	CHX counter 14.1, Shiga toxin inh 24.7
C/C(=N/NC(=O)c1cccs1)c1c(C)[nH]n(-c2nc3ccccc3s2)c1=O	none
O=C(Cn1ccc(NC(=O)OCc2ccccc2)nc1=O)NCCc1ccccn1	none (no result: NS1 inh, CHX counter, Shiga toxin inh)
CCC1CCCCN1C(=O)CCCc1ccccc1 (stereo unspecified)	CHX counter 35, Shiga toxin inh 70
